Screens deposited in PubChem by Broad Institute.
An excerpt weighted towards active compounds, which were near 0.9% of everything screened.
A1 inh – inhibitors of A1 | MEF A1-2A-BIM cells, caspase-Glo luminescence, 3 h; percent of clofoctol signal, DMSO as zero | caspase activation, % (no concentration beside the values) | 21,000 compounds, 0.51% hits | AID 2241;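 active = most replicate scores above 10, or exactly half above 10 with mean activity above 10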;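 also: effector caspase 3 and 7 activity cleaving a DEVD luciferin substrate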
BJeLR viab HTS – compounds reducing viability of BJeLR cells | viability loss activity score, % (concentration not given with the values) | BJeLR fibroblasts viability, CellTiterGlo ATP luminescence, 48 h; HRASV12, hTERT and SV40 LT/ST transformed | 30,000 compounds, 0.64% hits | AID 2275; in the data active = viability loss activity score above about 50%;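 also: higher score means fewer live cells and less ATP luminescence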
The depositor's hits bear a star; . = no result shown.

SMILES	A1 inh	BJeLR viab HTS
CC(C)[C@]12O[C@H]1[C@@H]1O[C@]13[C@]1(O[C@H]1C[C@H]1C4=C(CC[C@@]13C)C(=O)OC4)[C@@H]2O	16*	90*
CC[C@H]1CN2CCc3cc(OC)c(OC)cc3[C@@H]2C[C@@H]1C[C@H]1NCCc2cc(O)c(OC)cc21	19*	94*
COc1ccc(C[C@H]2NC[C@H](O)[C@H]2OC(C)=O)cc1	13*	117*
Cc1cc(OCC(=O)N(C)C)c2c3c(c(=O)oc2c1)CCCC3	0	-8
c1ccc2c(CNCCc3c[nH]c4ccccc34)cccc2c1	0	9
COC(=O)C1=CO[C@H](C)[C@@H]2CN3CCC4(C(=O)Nc5ccccc54)C3C[C@H]12 (some centres not stated)	1	-3
COc1ccc(/C=C/C(=O)C2C(=O)NC34CCCCC3C2c2ccccc2O4)c(OC)c1OC (configuration not stated)	.	-7
CC(=O)O[C@H]1CC[C@]2(C=O)[C@H]3CC[C@]4(C)[C@@H](C5=CC(=O)OC5)CC[C@]4(O)[C@@H]3CC[C@]2(O)C1	0	111*
C[C@H]1O[C@@H](O[C@H]2[C@@H](O)C[C@H](O[C@H]3[C@@H](O)C[C@H](O[C@H]4CC[C@]5(C)C6CC[C@]7(C)[C@@H](C8=CC(=O)OC8)CC[C@]7(O)C6CC[C@@H]5C4)O[C@@H]3C)O[C@@H]2C)C[C@H](O)[C@@H]1O (some centres not stated)	1	113*
N#Cc1cc2c(nc1SCc1ccccc1Br)C1CCN2CC1	.	2
CO[C@H]1[C@@H](O)[C@@H](C)O[C@@H](OC2CCC3(C)C(CC[C@@H]4[C@@H]3CCC3(C)C(C5=CC(=O)OC5)C(O)CC43O)C2)[C@@H]1O (some centres not stated)	0	111*
CCOC(=S)SCc1nc2ccccc2c(=O)n1-c1ccccc1	0	-10
Cc1ccc(CN(C)C)c(OC(=O)N(C)C)c1	0	1
C=C(C)[C@@H]1[C@H]2OC(=O)[C@@H]1[C@]1(O)C[C@H]3O[C@]34C(=O)O[C@H]2[C@]14C	-1	1
C[C@@H]1CCC/C=C/[C@H]2C[C@@H](O)C[C@@H]2[C@@H](O)/C=C\C(=O)O1	5	39
C[C@]12CC[C@H](O)C[C@H]1CC[C@@H]1[C@@H]2C[C@@H](O)[C@]2(C)[C@@H](C3=CC(=O)OC3)CC[C@]12O	0	83*
CCC(C)[C@H]1O[C@]2(C=C[C@@H]1C)C[C@@H]1C[C@@H](C/C=C(\C)[C@@H](OC3C[C@H](OC)C(O[C@H]4C[C@H](OC)[C@@H](O)[C@H](C)O4)[C@H](C)O3)[C@@H](C)/C=C/C=C3\CO[C@@H]4[C@H](O)C(C)=C[C@@H](C(=O)O1)[C@]34O)O2 (some centres not stated)	0	-4
CSC1=NN1c1cc(C)nc(N)n1	1	-7
COc1ccc2c(c[n+](C)c3c4cc5c(cc4ccc23)OCO5)c1OC	161*	79*
CCNCC(O)c1cccc(OC(=O)c2ccccc2C)c1 (configuration not stated)	0	-7
CCOC(=O)c1cc(C(C)(C)C)nc(OC(=O)N(C)C)c1C#N	0	0
